Out of some 310,000 compounds screened, about 14,000 (4.5%) showed an effect of 50% or more. The effect is printed as a negative number. The list comes from a sample in which strong results are over-represented; it also holds similar structures and randomly drawn compounds.
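Further: peak tail current of the secondary pulse compared with the same well before compound.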

For the assay, the target named is human ether-à-go-go-related gene (hERG) potassium channel (human, UniProt Q12809). Kind of assay: primary screen, population patch clamp on CHO cells stably expressing hERG; higher = less effect of the substance.
Sequence of human ether-à-go-go-related gene (hERG) potassium channel (Q12809 whole entry, looked up): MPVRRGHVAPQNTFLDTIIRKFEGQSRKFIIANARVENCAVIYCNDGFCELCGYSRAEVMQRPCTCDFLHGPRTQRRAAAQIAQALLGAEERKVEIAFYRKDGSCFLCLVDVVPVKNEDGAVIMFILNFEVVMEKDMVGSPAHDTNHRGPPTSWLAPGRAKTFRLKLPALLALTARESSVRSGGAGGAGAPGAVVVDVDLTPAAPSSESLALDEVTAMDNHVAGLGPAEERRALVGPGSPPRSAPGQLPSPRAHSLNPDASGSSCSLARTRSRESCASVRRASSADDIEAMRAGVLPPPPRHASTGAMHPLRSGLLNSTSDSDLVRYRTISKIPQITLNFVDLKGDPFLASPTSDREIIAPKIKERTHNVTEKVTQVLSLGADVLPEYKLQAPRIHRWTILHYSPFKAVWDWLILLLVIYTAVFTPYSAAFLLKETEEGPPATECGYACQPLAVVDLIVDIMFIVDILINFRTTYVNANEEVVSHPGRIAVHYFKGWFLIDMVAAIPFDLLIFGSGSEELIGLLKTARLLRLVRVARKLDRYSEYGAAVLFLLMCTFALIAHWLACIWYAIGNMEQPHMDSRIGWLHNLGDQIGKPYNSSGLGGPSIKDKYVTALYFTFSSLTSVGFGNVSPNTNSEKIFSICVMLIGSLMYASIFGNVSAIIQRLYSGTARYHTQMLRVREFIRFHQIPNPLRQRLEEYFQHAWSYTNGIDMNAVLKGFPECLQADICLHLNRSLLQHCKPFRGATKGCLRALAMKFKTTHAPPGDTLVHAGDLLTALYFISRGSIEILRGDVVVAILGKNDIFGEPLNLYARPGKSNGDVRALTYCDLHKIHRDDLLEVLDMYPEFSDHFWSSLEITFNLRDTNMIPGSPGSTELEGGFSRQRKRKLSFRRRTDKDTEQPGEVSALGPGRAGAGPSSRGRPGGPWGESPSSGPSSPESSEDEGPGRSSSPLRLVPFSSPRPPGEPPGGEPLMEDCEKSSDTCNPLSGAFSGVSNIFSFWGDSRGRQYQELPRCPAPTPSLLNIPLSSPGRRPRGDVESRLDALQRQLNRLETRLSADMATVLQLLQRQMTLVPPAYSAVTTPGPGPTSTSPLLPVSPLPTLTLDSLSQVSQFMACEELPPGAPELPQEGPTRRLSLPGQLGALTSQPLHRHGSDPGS
For the molecule `CCOc1ccc(NC(=S)N(CCc2ccncc2)C(C)C)cc1`, the “hERG current change (%, negative = inhibition) at 10uM” value is -50.6%.
For `O=C1Nc2ccccc2N(O)N1c1ccc(S(=O)(=O)N2CCCCCC2)cc1`, the “hERG current change (%, negative = inhibition) at 10uM” value is given as 1.75%.
Regarding `O=C(Nc1nc(-c2ccc(Cl)cc2)cs1)c1cccnc1`, the “hERG current change (%, negative = inhibition) at 10uM” value is given as 5.68%.
With `COC(=O)c1cccc(NC(=O)CSc2nnc(COc3ccccc3)n2C)c1` the figure was -7.84%; with `COc1cccc(N2CCN(C(=O)c3cc(-c4ccc(F)cc4)[nH]c3C)CC2)c1`, -68.4%; with `Cc1nc2c(-c3ccc(F)cc3)c(C)nn2c(C)c1CCC(=O)N1CCN(c2ccc(F)cc2)CC1`, -74.6%.
With `O=C(C[n+]1cccc2ccccc21)c1ccc(NC(=O)c2ccccc2)cc1.[Br-]` the figure was 8.45%; with `Cc1ccc(-n2nnnc2SCC(=O)NCCC2=CCCCC2)c(C)c1`, -13.1%.
Consider `Cc1ccc(S(=O)(=O)C2(C(=O)Nc3cccc(F)c3)CC2)cc1`, for which the “hERG current change (%, negative = inhibition) at 10uM” value was 0.141%.
With `CC(C)(C)c1ccccc1NC(=S)NC1CCCC1` the figure was 1.41%.
As for `Cl.OC(COCc1ccccc1)CN1CCCCC1` (stereo not drawn), the “hERG current change (%, negative = inhibition) at 10uM” value is on record as 6.73%.
With `CCOc1ccc(/C=N/NC(=O)c2ccc(O)cc2)cc1CN1CC2CC(C1)c1cccc(=O)n1C2` (stereo not drawn) the figure was 4.7%.
With `O=C(NCCCC1CCCC1)C1CCC(=O)N(Cc2cccc(F)c2)C1` (stereo not drawn) the figure was -15.2%; with `O=C(NC(Cc1c[nH]c2ccccc12)C(=O)O)c1cccs1` (stereo not drawn), 18.6%.
With `CCCn1c(=NC(=O)c2ccco2)c(C(=O)OCC)cc2c(=O)n3ccccc3nc21` the figure was -66.7%; with `CCOC(=O)N1CCN(CC(O)COc2c(C)cccc2C)CC1.Cl` (stereo not drawn), -15.7%.
As for `CCOC(=O)C1CCN(C2CC(=O)N(c3cccc(Cl)c3)C2=O)CC1` (stereo not drawn), the “hERG current change (%, negative = inhibition) at 10uM” value is -12%.
Take `CNC(=O)c1[nH]cnc1C(=O)NCC(=O)OCc1ccccc1`: the “hERG current change (%, negative = inhibition) at 10uM” value came to 13.9%.
With `CC(=O)c1cn(-c2ccc(Cl)cc2)c(=O)n(Cc2ccc(F)cc2)c1=O` the figure was 1.04%; with `CCCOc1ccc(S(=O)(=O)NCCN2CCOCC2)c2ccccc12`, -23.3%.
As for `O=C(CN1C(=O)COc2ccccc21)NCCN1CCCC1`, the “hERG current change (%, negative = inhibition) at 10uM” value was 13.6%.
For the molecule `COc1ccc(C2CC(c3ccccc3)Nc3nc(NS(C)(=O)=O)nn32)cc1` (stereo not drawn), the “hERG current change (%, negative = inhibition) at 10uM” value is 7.1%.
With `O=C(O)c1nn2c(C(F)(F)F)cc(-c3cccs3)nc2c1Cl` the figure was 1.4%.
With `CCN1CCN(c2oc(-c3ccc(OC)cc3)nc2C#N)CC1` the figure was -45.6%.
With `CCCCCCCCCCCC(=O)N/N=C/c1ccco1` the figure was -11.2%; with `CCOc1cccc2sc(N(CCCN(C)C)C(=O)c3ccc(S(=O)(=O)N(C)c4ccccc4)cc3)nc12.Cl`, -83.7%.
`O=C(Nc1ncc(Cc2ccccc2)s1)C1=NCCN1`: the “hERG current change (%, negative = inhibition) at 10uM” value is 6.81%.
The same measure for `[O-]c1ccccc1-[n+]1c(-c2ccccc2)cc(-c2ccccc2)cc1-c1ccccc1`: -71.1%; for `c1ccc(Nc2nc(N3CCOCC3)nc(N3CCOCC3)n2)cc1`: -7.35%; for `Cc1cc(C)nc(Nc2n[nH]c(C)n2)n1`: 16.4%.
In the case of `Fc1cccc(Cl)c1CSc1nnc2ccccn12`, the “hERG current change (%, negative = inhibition) at 10uM” value is on record as 9.48%.
`CC1CC2c3cccc(C(=O)O)c3C(=O)N2c2ccc(Cl)cc21` (stereo not drawn): the “hERG current change (%, negative = inhibition) at 10uM” value is given as 5.97%.
With `Cc1ccc(NC2(C(F)(F)F)N=C(c3ccccc3)NC2=O)nc1` (stereo not drawn) the figure was 18.4%; with `CN(CCC#N)C(=O)COC(=O)[C@H](Cc1ccccc1)N1C(=O)c2ccccc2C1=O`, -2.25%; with `CCCNC(=O)N1CCC(C(=O)c2cccc(F)c2)CC1`, -10.9%.
With `COc1cccc(CNC(=O)CCC2CCCN(C(=O)c3cc(C)[nH]n3)C2)c1` (stereo not drawn) the figure was 31.9%; with `Cc1nc(CCNC(=O)Cc2ccc(F)cc2)cs1`, 18.9%.
The same measure for `COc1ccccc1C1(O)CCN(CC(=O)Nc2nc(-c3ccccc3)cs2)CC1`: -56.8%; for `COc1cccc(-c2nn(-c3ccccc3)cc2CN(C)Cc2ccon2)c1`: 9.02%; for `COc1ccc(C(=O)C[n+]2cc(Br)cc3ccccc32)cc1[N+](=O)[O-].[Br-]`: -66.3%.
In the case of `Cc1cc(NC(=O)CCN2CCN(C)CC2)ccc1Br.Cl`, the “hERG current change (%, negative = inhibition) at 10uM” value was -7.85%.
The same measure for `COc1ccccc1N1CCN(CCCCOc2cccc3ccccc23)CC1.Cl`: -32.8%.

These data come from paper PMC4336329 (PLoS ONE, 2015).
